# ELG1 genotoxic: inducers of genotoxicity in HEK293T ELG1-luciferase cells; HEK293T ELG1-luciferase reporter, luminescence, 16 h; Potency, µM (titrated, usually from 46 µM), for the others: at the top dose activity change, positive = activation, most hits filed as activators; 330,000 tested, 1.3% active; also: % of control where 0% means no effect; nearly all actives have a fitted effect of over 60% in size
#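 After overnight (16 hr) compound treatment at 37 °C, ELG1-luciferase HEK293T cells were lysed with ONE-Glo; luminescence quantified 30 min later at room temperature.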
# KinaseGlo FLuc: counter-screen: inhibitors of Kinase-Glo firefly luciferase. Q27757. Kinase-Glo luciferase, ATP luminescence, 8 min. Potency, µM (highest dose often 38.3 µM), for inactives: at the highest dose activity change, negative = inhibition, most hits filed as inhibitors. 200,000 tested, 0.28% active; also: % is scaled to controls: 0 for no effect and ±100 for the full control effect; nearly all actives have a fitted effect of over 60% in size
#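 Recombinant Kinase-Glo luciferase, 10 uM ATP (linear range), luciferin; imidazole pH 7.2 / KCl / MgCl2 / Tween / BSA buffer; 8 min RT; luminescence.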
# FLuc modulator: firefly luciferase modulation, counter-screen for miR-21 project. P08659. purified FLuc, Km substrates, luminescence inhibition. Potency, µM (highest dose often 57.5 µM), for inactives: top-dose activity change, negative = inhibition, hits mostly inhibitors. 360,000 tested, 6.9% active;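 also: plate controls were vehicle for no effect and reference inhibitor for full effect; nearly all actives have a fitted effect of over 55% in size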
# Target sequence (P08659 whole entry, looked up): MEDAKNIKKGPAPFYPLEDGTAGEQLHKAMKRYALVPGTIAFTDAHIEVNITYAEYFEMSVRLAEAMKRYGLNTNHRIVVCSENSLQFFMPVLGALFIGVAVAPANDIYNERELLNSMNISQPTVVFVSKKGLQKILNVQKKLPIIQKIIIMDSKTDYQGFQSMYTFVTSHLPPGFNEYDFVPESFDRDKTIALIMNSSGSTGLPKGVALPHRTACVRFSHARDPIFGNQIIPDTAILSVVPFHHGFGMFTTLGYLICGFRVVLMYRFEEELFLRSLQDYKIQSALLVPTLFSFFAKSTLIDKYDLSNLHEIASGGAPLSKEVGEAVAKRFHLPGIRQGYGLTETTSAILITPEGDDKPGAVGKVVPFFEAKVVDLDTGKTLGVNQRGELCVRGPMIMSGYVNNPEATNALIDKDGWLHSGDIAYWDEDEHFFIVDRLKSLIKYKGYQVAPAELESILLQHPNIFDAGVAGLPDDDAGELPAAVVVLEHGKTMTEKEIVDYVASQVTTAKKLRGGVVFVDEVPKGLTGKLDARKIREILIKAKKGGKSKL
#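 Purified P. pyralis luciferase, 10 nM final, with Km-level 10 uM D-luciferin and 10 uM ATP in 50 mM Tris acetate pH 7.5, 10 mM Mg acetate, 0.01% Tween-20, 0.05% BSA; 6-point qHTS titration about 60 µM downward; luminescence read.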
# Rab9 prom act: Rab9 promoter activation. 320,000 tested, 2.8% active. Potency, µM (highest dose often 9.22 µM), for the others: at the highest dose activation, negative = inhibition, usual class: activators. Huh7 Rab9 promoter-luciferase reporter, luminescence, 24 h. AID 485297; also: % of control where 0% means no effect; nearly all actives have a fitted effect of over 60% in size
#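 Luminescence read-out: Huh7 cells stably expressing Rab9-luciferase, treated 24 h with compound at 37 °C, then lysed with luciferase reagent for 10 min at ambient before reading.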
# SMN2 splice enh: increases expression of the SMN2 splice variant; HEK293 SMN2-luciferase splicing reporter, luminescence, 30-36 h; Potency, µM (highest dose often 46.1 µM), for inactives: top-dose activity change, positive = activation, most hits filed as activators; 210,000 tested, 2.8% active; AID 1458; also: % of control where 0% means no effect; nearly all actives have a fitted effect of over 55% in size
#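 qHTS luciferase splicing reporter: luminescence rises when SMN2 exon 7 is included in transfected HEK293 cells. Compound exposure lasted 30-36 h at 37C, with 4.5 mM final sodium butyrate as control, followed by a ONE-Glo read.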
# NPC1 prom act: activates the NPC1 promoter | Huh7 NPC1 promoter luciferase reporter, 24 h | Potency, µM (highest dose often 9.22 µM), for the others: at the highest dose activation, actives largely listed as activators | 320,000 tested, 2.4% active; also: % of control where 0% means no effect; nearly all actives have a fitted effect of over 60% in size
#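 Stably transfected Huh7 (NPC1 promoter→luciferase), 1500 cells/well in Opti-MEM + 10% FBS, 2 h settle, then compound 24 h at 37 °C. Luminescence after 10 min with Amplite reagent.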
# * = called active by the depositor; ? = inconclusive; / = no result given; [ ] = dose if it differs, or a comment. Sampled rows, rich in hits. Any-hit rate of the full collection: about 7.3%. Calls follow the shape of the dose curve; as a rule, active = well fitted curve in the direction sought with a large enough effect; inconclusive = small, poorly fitted or top-dose-only effect, or another doubt; inactive = no such curve, though single readings can be large; an effect the other way counts as inactive or inconclusive. Potency is read from the fitted curve at half-maximal effect.
SMILES,ELG1 genotoxic,KinaseGlo FLuc,FLuc modulator,Rab9 prom act,SMN2 splice enh,NPC1 prom act
O=C(O)CCn1cnc2onc(-c3ccccc3Cl)c2c1=O,/,/,-14.5%,/,-8.2%,/
CCc1ccc(N2CCn3c2nc2c3c(=O)n(Cc3ccc(F)cc3)c(=O)n2C)cc1,/,/,9.53µM*,/,/,/
CCC(Oc1ccccc1)C(=O)N(CC)CC(=O)NCc1ccc(F)cc1 (centres undefined),1.6%,/,7.4%,-4.0%,/,0.7%
CCn1c(CSc2nc3ccccc3n2C)nc2ccccc21,-1.1%,-0.2%,-4.3%,-5.8%,-16.6%,-2.5%
Cc1cc(NC(=O)c2ccc(F)cc2F)n(-c2nc3ccccc3[nH]2)n1,18.0%,-1.2%,1.7%,-0.4%,-28.5%,-0.6%
Cc1nc(Cl)sc1C(=O)Nc1ccc(Cl)cc1,2.9%,-1.8%,15.1µM*,1.1%,-8.5%,-2.3%
Cc1csc(NC(=O)c2sc3nc(-c4cccs4)ccc3c2N)n1,?,-2.7%,3.79µM*,-36.6%,-5.1%,-30.9%
CN(N=Nc1cccc([N+](=O)[O-])c1)c1ccccc1,?,/,9.53µM*,?,/,?
O=C(Nc1ccc(Cl)cn1)c1ccc(Oc2ccccc2)cc1,?,/,3.38µM*,2.24µM*,/,1.26µM*
Cc1ccc(C2C=C(c3ccc(Cl)cc3)Nc3nc(NC(=O)c4ccco4)nn32)cc1 (centres undefined),/,/,?,/,0.7%,/
CCOc1ccc(OCCSc2nc(C)cc(=O)[nH]2)cc1,?,0.4%,13.5µM*,?,6.4%,?
Cc1ccc(NC(=S)NC(=O)C2CCC2)cc1C,?,/,9.53µM*,3.98µM*,/,1.41µM*
Cn1cccc1CNC(=O)Nc1ccccc1,?,6.0%,19µM*,?,?,27.7%
COc1ccc(C(=O)CN2C(=O)N(c3cc(C)cc(C)c3)S(=O)(=O)c3ccccc32)cc1,/,/,-5.4%,/,/,/
O=C(/C=C/NNC(=O)c1ccccc1O)c1ccccc1,4.2%,/,19µM*,13.8%,/,18.1%
O=[N+]([O-])c1cc(Br)c(O)c(C=Nc2ccc(N3CCOCC3)cc2)c1,-8.6%,-9.5%,?,-0.3%,20.1%,10.1%
Cc1cc(C)c2c(NC(=O)c3ccccc3Cl)c(C(=O)NCc3ccc(Cl)cc3)sc2n1,/,/,-5.2%,/,5.4%,/
Cc1ccc(Cl)cc1Nc1nc(-c2sc(NC(=O)c3ccco3)nc2C)cs1,-3.1%,7.0%,0.4%,-14.6%,-77.0%,-12.9%
Cc1ccccc1CNC(=O)c1ccccc1NC(=O)c1nsc2ccccc12,/,/,-19.1%,/,/,/
O=C(CSc1nnc(-c2ccc3c(c2)OCCO3)o1)N1CCCC1,?,-8.1%,6.75µM*,2.51µM*,?,?
CCOC(=O)c1nn(-c2ccc3ccccc3c2)cc1O,14.6µM*,0.4%,8.49µM*,23.2%,13.3%,?
Cc1ccc(C(=O)NCCc2c[nH]c3ccccc23)c(C)c1,9.0%,/,6.75µM*,3.16µM*,/,1.58µM*
COc1ccc(C(=O)Nc2nc(C)c(C)s2)cc1OC,?,6.3%,13.5µM*,?,?,?
CCN(CC)c1ccc(NC(=O)c2cccn2-c2nnc(N3CCCCC3)s2)c(C)c1,/,/,-10.3%,/,/,/
O=C(NNC(=S)NC(=O)c1ccccc1)c1ccc(O)cc1,-7.8%,/,3.2%,-2.4%,/,-3.3%
SMILES,ELG1 genotoxic,KinaseGlo FLuc,FLuc modulator,Rab9 prom act,SMN2 splice enh,NPC1 prom act
c1ccc(COc2ccc(OCCN3CCCC3)cc2)cc1,4.8%,0.6%,?,20.7%,-2.3%,22.7%
Cc1nnc(NC(=O)c2sc3ccccc3c2Cl)s1,?,-10.9%,0.379µM*,1µM*,12.6µM*,1.26µM*
Cc1ccc(C(=O)N2CCN(c3ccccc3)CC2)cc1NC(=O)c1nsc2ccccc12,/,/,-4.3%,/,/,/
COc1cccc(C(=O)Nc2ccc(N3CCN(S(C)(=O)=O)CC3)cc2)c1,15.0%,0.2%,-18.4%,25.1%,15.7%,28.6%
Cc1ccc([N+](=O)[O-])cc1N/C=C1\CCc2ccccc2C1=O,12.4%,1.1%,?,?,-5.5%,4.47µM*
Cc1cccc(C)c1NC(=O)c1c[nH]c2ccccc12,?,/,12µM*,22.2%[1.84 µM],/,?
Cc1ccc(C(=O)N/C(=C\c2ccco2)C(=O)NCCc2c[nH]c3ccccc23)cc1,3.4%,-1.0%,15.1µM*,0.0%,17.4%,0.6%
Cc1sc2c(c1C)c(=O)n(-c1ccc(Cl)cc1)c(=O)n2CC(=O)c1ccccc1,/,/,6.1%,/,-0.3%,/
CSc1ccccc1NC(=O)CO/N=C(\C)c1cc2ccccc2o1,17.3%,1.7%,?,0.5%,-60.8%,-2.0%
C=CCCCCCCCCCCC/C=C/C(O)COC(C)=O (centres undefined),/,1.0%,/,/,-60.0%,/
CCOC(=O)C1CCCN(C(=O)c2cccc(NC(=O)c3nsc4ccccc34)c2)C1 (centres undefined),/,/,9.53µM*,/,/,/
Cc1ccc(-n2c(SCCC(C)C)nc3sc4c(c3c2=O)CC(C)(C)OC4)cc1,/,/,-4.7%,/,-1.2%,/
Cc1cc(NC(=O)c2cc(C(C)C)on2)no1,?,-6.6%,15.1µM*,?,?,?
Cc1ccc(SCCSc2nc(C)cc(=O)[nH]2)cc1,23.1µM*,/,5.36µM*,?,/,?
COc1ccccc1CNC(=O)CN1C(=O)CSc2ccc(S(=O)(=O)N3CCCCC3)cc21,/,/,-7.4%,/,/,/
Cc1ccc(NC(=O)NCCN2CCCCC2)cc1C,0.2%,/,2.5%,-0.4%,/,-5.5%
Cn1ncc2c1ncn1nc(CCc3ccccc3)nc21,?,-12.6%,7.57µM*,1.26µM*,?,0.794µM*
CC1CCc2sc(C(=O)NCCCn3ccnc3)cc2C1 (centres undefined),-9.9%,/,1.5%,-2.4%,/,0.9%
O=C(NCCCSc1ccccc1)c1cc(Cl)ccc1O,?,/,10.7µM*,-10.3%,/,-3.4%
Cc1ccc(C)c(NC(=O)Nc2cccc(-c3cn4cccnc4n3)c2)c1,/,/,-2.6%,/,-3.9%,/
COc1ccc(-c2c(C)c3ccc(O)cc3oc2=O)cc1,13.4%[9.26 µM],/,15.1µM*,13.8%,/,?
COc1c(N2C[C@@H]3CCCN[C@H]3C2)c(F)cc2c(=O)c(C(=O)O)cn(C3CC3)c12,/,-2.8%,/,/,-8.7%,/
COc1ccc(Nc2ncnc3c2oc2ccccc23)cc1,8.91µM*,6.9%,9.53µM*,1.26µM*,11.2µM*,2.51µM*
Cn1c(=S)oc2ccccc21,-3.1%,/,-2.2%,-6.1%,/,-4.3%
Cc1nc(Nc2ccccc2)sc1C(=O)c1ccc(F)cc1,15.1%,/,19µM*,?,/,?
CCOC(=O)c1cc2c(=O)n3ccccc3nc2n(CCCOC)c1=NC(=O)c1cc2ccccc2o1,/,/,-2.9%,/,-2.4%,/
Cc1nc2ccc(Cl)cc2nc(C)/c1=N\O,18.4µM*,2.0%,?,5.4%,-8.0%,-0.1%
